Reference: PubChem BioAssay (NCATS)
Several values for one entry are separate records, joined by “and”; a condition that tells them apart may be missing. Equal values may be shown once. Results filed as inconclusive are left out. A call without a number means that no potency is given here. Unmarked numbers belong to inactive results. Activity calls are given as the source filed them. The call rests on the fitted dose curve; in most records, active means well fitted curve in the direction sought with a large enough effect; inconclusive means small, poorly fitted or top-dose-only effect, or another doubt; inactive means no such curve, though single readings can be large; an effect the other way counts as inactive or inconclusive. Peptide text beside a SMILES is read from it. * marks the point of attachment. βNA = c1ccc2cc(N*)ccc2c1; Cbz = O=C(OCc1ccccc1)*

How the values were obtained:
[1] = biological target: Cellular tumor antigen p53 (Homo sapiens) (UniProt P04637); assay: Primary qHTS for small molecule compounds that upregulate eGFP-tagged delta133p53alpha (in N-terminal) cells. (AID 2060322); conditions: NCI-H358 eGFP-delta133p53alpha fluorescence, 24 h; activation: hits give high values; further: nearly all actives have a fitted effect of over 75% in size; further: potency means the concentration at half of the fitted maximal effect
In short: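 NCI-H358 cells pre-induced 24 h with 10 ng/ml doxycycline to express N-terminal eGFP-delta133p53alpha, then dosed 24 h at 37C without doxycycline; fixed, Hoechst-stained, GFP intensity by laser scanning cytometry, normalized to DMSO (0%) and 57.5 uM 5-azacytidine (100%).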

[2] = biological target: Aldehyde dehydrogenase, mitochondrial (Homo sapiens) (UniProt P05091); assay: qHTS for Inhibitors of the Aldehyde Dehydrogenase Family (ALDH2) Primary screen (AID 2061308); conditions: ALDH2 enzyme inhibition qHTS, 1536-well; series mostly up to 56 µM; further: nearly all actives have a fitted effect of over 55% in size
[3] = biological target: Retinaldehyde dehydrogenase 3 (Homo sapiens) (UniProt P47895); assay: qHTS for Inhibitors of the Aldehyde Dehydrogenase Family (ALDH1A3) Primary screen (AID 2061315); conditions: ALDH inhibition qHTS; series mostly up to 56 µM

Cellular tumor antigen p53 (Homo sapiens), sequence (P04637 whole entry, looked up): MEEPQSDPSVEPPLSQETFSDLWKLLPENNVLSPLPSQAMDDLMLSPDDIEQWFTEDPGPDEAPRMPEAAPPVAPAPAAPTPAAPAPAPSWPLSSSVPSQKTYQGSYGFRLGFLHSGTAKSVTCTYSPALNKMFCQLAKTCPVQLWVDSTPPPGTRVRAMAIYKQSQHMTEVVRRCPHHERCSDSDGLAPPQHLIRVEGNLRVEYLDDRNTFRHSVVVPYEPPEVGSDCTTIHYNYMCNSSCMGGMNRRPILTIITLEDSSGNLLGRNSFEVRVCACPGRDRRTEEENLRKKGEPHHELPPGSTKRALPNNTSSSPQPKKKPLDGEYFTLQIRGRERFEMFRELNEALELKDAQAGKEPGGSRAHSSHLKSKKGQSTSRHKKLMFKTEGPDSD

Structure (SMILES) | activation [1] | Potency [2] | Potency [3] | Potency [1]
COC(=O)[C@]1(C)CCC[C@@]2(C)C(=O)CC[C@H]3C(=O)C=C(CC[C@@H]21)C3O (some centres not stated) | 1.53% | inactive | inactive | 
CC(C)(C)NC(=O)[C@@H]1CN(Cc2cccnc2)CCN1C[C@@H](O)C[C@@H](Cc1ccccc1)C(=O)N[C@H]1c2ccccc2C[C@H]1O | -2.82% and 2.86% | inactive | inactive | 
CC1(C)CC[C@]2(C(=O)O[C@@H]3O[C@H](CO)[C@@H](O)[C@H](O)[C@H]3O)CC[C@]3(C)C(=CCC4[C@@]5(C)CC[C@H](O[C@@H]6O[C@H](C(=O)O)[C@@H](O)[C@H](O)[C@H]6O)[C@@](C)(CO)C5CC[C@]43C)C2C1 (some centres not stated) | -1.53% | inactive | inactive | 
O=C(NCCO)c1cccc(-c2cc(Nc3ccc(OC(F)(F)F)cc3)ncn2)c1 | 1.79% | inactive | inactive | 
CN1[C@@H]2CC[C@H]1CC(OC(=O)c1c[nH]c3ccccc13)C2 (some centres not stated) | -6.21% and -7.16% | inactive | inactive | 
C=C[C@@]1(C)CC(=O)C2[C@](C)(O1)[C@@H](OC(C)=O)[C@@H](O)[C@H]1C(C)(C)CCC[C@]21C (some centres not stated) | -4.33% | inactive | inactive | 
CC(C)COc1ccc(CNC(=O)N(Cc2ccc(F)cc2)C2CCN(C)CC2)cc1 | -15.7% | inactive | inactive | 
COC(=O)CC(O)C1OC(c2ccccc2)C(O)C1O (configuration not stated) | -2.29% | inactive | inactive | 
O=C(c1ccccc1)c1c(O)cc(O)cc1O[C@@H]1O[C@H](CO)[C@@H](O)[C@H](O)[C@H]1O | -13% | inactive | inactive | 
CC1(C)CCCC2(C)C1CC(=O)C13CC(CCC12)C(O)(CO)C3 (configuration not stated) | -7.63% | inactive | inactive | 
CCc1cccc(CC)c1-n1c(C=C(C)C)c(C(=O)N2CCNCC2)cc(-c2nc(-c3ccc(C(F)(F)F)cc3)cs2)c1=O | 26.3% | inactive | inactive | 
C=C1C(=O)OC2CC(C)C(CCC(C)=O)=CCC12 (configuration not stated) |  | inactive | inactive | 16.9 µM (active)
CC(C)(C)NC(=O)[C@H]1CC[C@H]2[C@@H]3CC[C@H]4NC(=O)CC[C@]4(C)[C@H]3CC[C@]12C | 21.7% | inactive | inactive | 
CC1(C)CCC2(C(=O)OC3OC(CO)C(O)C(O)C3O)CCC3(C)C(=CCC4C5(C)CCC(OC6OC(C(=O)O)C(OC7OC(CO)C(O)C(O)C7O)C(OC7OC(CO)C(O)C(O)C7O)C6O)C(C)(C)C5CCC43C)C2C1 (configuration not stated) | -5.34% | inactive | inactive | 
C[C@@H]1O[C@@H](O[C@H]2[C@H](O[C@H]3[C@H](O[C@H]4CC[C@@]5(CO)C(CC[C@]6(C)C5CC=C5C7CC(C)(C)C[C@@H](O)[C@]7(C)CC[C@]56C)C4(C)C)O[C@H](C(=O)O)[C@@H](O)[C@@H]3O)OC[C@@H](O)[C@@H]2O)[C@H](O)[C@H](O)[C@H]1O (some centres not stated) | -15.3% | inactive | inactive | 
CC[C@]12CCCN3CCc4c(n(c5ccccc45)C(=O)C1)[C@@H]32 |  | inactive | inactive | 13.8 µM (active) and 10.7 µM (active)
CC(=O)NC1C(OC2CCC3(C)C(CCC4(C)C3CC=C3C5CC(C)(C)CCC5(C(=O)O)C(O)CC34C)C2(C)C)OC(CO)C(O)C1O (configuration not stated) | 1.53% | inactive | inactive | 
CC(C)=CCC[C@](C)(O[C@@H]1O[C@H](CO)[C@@H](O)[C@H](O)[C@H]1O)[C@H]1CC[C@]2(C)[C@@H]1[C@H](O)CC1[C@@]3(C)CC[C@H](O)C(C)(C)C3[C@@H](O[C@@H]3O[C@H](CO)[C@@H](O)[C@H](O)[C@H]3O[C@@H]3O[C@@H](C)[C@H](O)[C@@H](O)[C@H]3O)C[C@]12C (some centres not stated) | -21.4% | inactive | inactive | 
CC(=O)O[C@@H]1[C@@H](OC(C)=O)[C@H](C)O[C@@H](O[C@H]2[C@@H]3C=CO[C@@H](O[C@@H]4O[C@H](CO)[C@@H](O)[C@H](O)[C@H]4O)[C@@H]3[C@@]3(CO)O[C@@H]23)[C@@H]1OC(=O)/C=C/c1ccccc1 | -1.53% | inactive | inactive | 
N#Cc1cc(CN2CCC(Nc3ncnc4sc(Cl)cc34)CC2)ccc1F | 5% | inactive | inactive | 

Structure (SMILES) | activation [1] | Potency [2] | Potency [3] | Potency [1]
C=C1C(O)CC2C(C(=O)O)=COC(O[C@@H]3O[C@H](COC(=O)/C=C/c4ccc(O)cc4)[C@@H](O)[C@H](O)[C@H]3O)C12 (some centres not stated) | -6.87% | inactive | inactive | 
C[C@H](C(=O)NC1CCCC1)N(C(=O)Cn1nnc(-c2ccc3c(c2)OCO3)n1)C1CCCCC1 | 9% | inactive | inactive | 
C=CC(C)(C)C12C=C(OC)C(=O)N3C(C(C)C)C(=O)NC31N(OC)c1ccccc12 (configuration not stated) | -9.16% | inactive | inactive | 
C=C1C(=O)O[C@@H]2CC(C)=C([C@@H](C)CCCO)[C@@H](OC(=O)C(C)C)[C@H]12 | 14.3% | inactive | inactive | 
C=C1C(=O)O[C@@H]2C[C@@]3(C)C[C@@H](O)C[C@H](C)C3=C[C@H]12 |  | inactive | inactive | 23.9 µM (active)
CC1(C)C[C@H](O)C[C@@]2(C)OC(=O)C=C12 | 19.6% | inactive | inactive | 
C/C(=C/CCC(CO)C1CCC2(C)C3CCC4C(C)(C)C(OC5OC(CO)C(O)C(O)C5O)CC(O)C45CC35CCC12C)COC1OC(CO)C(O)C(O)C1O (configuration not stated) | -10.7% | inactive | inactive | 
CC1(C)CC[C@]2(C(=O)OC3OC(CO)C(O)C(O)C3O)CC[C@]3(C)C(=CCC4[C@@]5(C)C[C@@H](O)[C@H](OC6OC(C(=O)O)C(O)C(O)C6O)C(C)(C)C5CC[C@]43C)[C@@H]2C1 (some centres not stated) | -2.29% | inactive | inactive | 
CC(=O)OCC1OC(O[C@H]2CC[C@]34C[C@]35CC(O)[C@]3(C)[C@@H]([C@H](C)CC/C=C(\C)C(=O)O)C(O)C[C@@]3(C)C5CC[C@H]4C2(C)C)C(O)C(O)C1OC1OCC(O)C(O)C1O (some centres not stated) | -13% | inactive | inactive | 
CC(=O)N[C@@H](C(=O)O[C@H]1CCC(C)(C)[C@@H]2CCC3=C(COC3=O)[C@@]12C)C(C)C | -12.2% | inactive | inactive | 
CC(C)CC(NC(=O)OCc1ccccc1)C(=O)NC(CC(C)C)C(=O)NC(CCC(=O)O)C(=O)Nc1ccc2ccccc2c1 (stereo not drawn) (Cbz-Leu-Leu-Glu-βNA; configuration not given here) | -5.67% | inactive | inactive | 
Nc1ncnc2c1ncn2CCNCCCCCO | -0.333% | inactive | inactive | 
CC1CCC(=O)CC(O)C(O)CC(=O)O1 (configuration not stated) | 10.7% | inactive | inactive | 
O=C(/C=C/c1ccc(O)cc1)OC[C@]12O[C@H]1[C@@H](O)[C@@H]1C=CO[C@@H](O[C@@H]3O[C@H](CO)[C@@H](O)[C@H](O)[C@H]3O)[C@@H]12 | 18.3% | inactive | inactive | 
C=CC(C)(C)C12Nc3c(ccc4c3OC(C)(C)C=C4)C1(O)CC1C(=O)N3CCCC3C(=O)N12 (configuration not stated) | -0.763% | inactive | inactive | 
C[C@H]1CC[C@@]2(OC1)O[C@H]1CC3C4CC[C@H]5C[C@@H](O)[C@H](O)C[C@]5(C)C4=CC(=O)[C@]3(C)[C@H]1[C@@H]2C (some centres not stated) | 14.3% | inactive | inactive | 
CC1(C)CC[C@]2(C(=O)O[C@@H]3O[C@H](CO)[C@@H](O)[C@H](O)[C@H]3O)CC[C@]3(C)C(=CCC4[C@@]5(C)C[C@@H](O)[C@H](O)[C@@](C)(CO)C5[C@H](O)C[C@]43C)C2C1 (some centres not stated) | 3.82% | inactive | inactive | 
COc1ccc(OC2OC(CO[C@@H]3O[C@@H](C)[C@H](O)[C@@H](O)[C@H]3O)C(O)C(O)C2O)cc1OC (some centres not stated) | 8.4% | inactive | inactive | 
CCOC(=O)C1=Cc2ccc(C(F)(F)C(F)(F)F)cc2N=C(N)C1 | -1.79% | inactive | inactive | 
